BAZ2B block: blocks human BAZ2B; Q9UIF8; AlphaScreen BAZ2B-H3K14Ac peptide displacement; Potency, µM (doses to about 114 µM), usual class: inhibitors; 360,000 tested, 4.4% active; AID 504333; also: nearly all actives have a fitted effect of over 60% in size
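Multi-concentration screen (max 110 uM) measuring displacement of acetylated histone H3 peptide from BAZ2B by AlphaScreen, using 50 nM protein, 50 nM peptide and 10 ug/mL streptavidin donor plus Ni-chelate acceptor beads.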
JMJD2A Tudor inh: JMJD2A Tudor domain (human) inhibition; Potency, µM (titrated, usually from 114 µM), usual class: inhibitors; O75164; 390,000 tested, 4.4% active; AlphaScreen JMJD2A-Tudor / H3K4me3 peptide binding; also: nearly all actives have a fitted effect of over 50% in size
Target sequence (O75164 whole entry, looked up, the tested form may be a part): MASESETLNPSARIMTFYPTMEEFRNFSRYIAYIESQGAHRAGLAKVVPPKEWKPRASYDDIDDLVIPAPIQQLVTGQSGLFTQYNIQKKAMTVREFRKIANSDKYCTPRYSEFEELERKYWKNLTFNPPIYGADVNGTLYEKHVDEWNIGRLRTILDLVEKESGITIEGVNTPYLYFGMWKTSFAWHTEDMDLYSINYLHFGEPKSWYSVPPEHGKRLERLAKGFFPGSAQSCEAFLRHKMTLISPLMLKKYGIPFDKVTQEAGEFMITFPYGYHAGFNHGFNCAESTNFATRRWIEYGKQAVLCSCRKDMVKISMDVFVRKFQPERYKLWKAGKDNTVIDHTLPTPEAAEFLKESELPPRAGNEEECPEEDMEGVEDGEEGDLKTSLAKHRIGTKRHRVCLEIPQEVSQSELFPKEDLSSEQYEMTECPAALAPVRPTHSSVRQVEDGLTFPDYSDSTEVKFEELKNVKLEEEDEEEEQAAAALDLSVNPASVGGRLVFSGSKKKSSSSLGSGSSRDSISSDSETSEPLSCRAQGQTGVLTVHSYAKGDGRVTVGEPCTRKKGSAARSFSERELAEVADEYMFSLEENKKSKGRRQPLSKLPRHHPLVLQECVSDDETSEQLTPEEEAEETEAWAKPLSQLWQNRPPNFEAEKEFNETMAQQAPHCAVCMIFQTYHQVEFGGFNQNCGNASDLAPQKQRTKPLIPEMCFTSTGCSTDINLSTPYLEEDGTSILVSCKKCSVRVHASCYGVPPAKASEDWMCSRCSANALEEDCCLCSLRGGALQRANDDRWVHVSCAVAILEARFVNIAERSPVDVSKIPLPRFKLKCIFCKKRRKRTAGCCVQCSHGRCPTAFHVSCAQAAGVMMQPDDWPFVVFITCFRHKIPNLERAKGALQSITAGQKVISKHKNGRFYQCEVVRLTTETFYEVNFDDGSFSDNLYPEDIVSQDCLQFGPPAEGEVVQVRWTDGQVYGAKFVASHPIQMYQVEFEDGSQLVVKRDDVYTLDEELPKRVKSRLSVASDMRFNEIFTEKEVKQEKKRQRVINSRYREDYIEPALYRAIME
HP1b binding inh: inhibitors of HP1-beta chromodomain binding to methylated histone tails; 390,000 tested, 0.56% active; AlphaScreen HP1-beta / biotin-H3K9me3 peptide binding; Potency, µM (titrated, usually from 114 µM), actives largely listed as inhibitors; also: nearly all actives have a fitted effect of over 70% in size
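Compound inhibition of the preformed complex between 50 nM HP1-beta and 50 nM biotinylated H3K9me3 peptide was read by AlphaScreen. Buffer was PBS pH 7.4 with 0.01% Tween-20. Incubations ran 30 min at room temperature, with 10 ug/mL donor/acceptor beads.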
G9a block: inhibitors of human histone lysine methyltransferase G9a | Q96KQ7 | G9a H3K9 monomethylation, AlphaScreen, 2 h | Potency, µM (top dose mostly 102 µM), hits mostly inhibitors | 350,000 tested, 8.8% active; also: nearly all actives have a fitted effect of over 75% in size
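AlphaScreen read-out: biotin-H3K9 peptide (500 nM) methylation by 20 nM enzyme with 20 uM SAM, 2 h at room temperature after 15 min compound preincubation; anti-monomethyl H3K9 antibody plus donor/acceptor beads, 10 min dark.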
PLK1 PBD block: blocks phosphopeptide binding to human PLK1 polo-box domain; P53350; Plk1 PBD binding of FITC phosphopeptide, fluorescence polarization; 360,000 tested, 2.8% active; Potency, µM, hits mostly inhibitors; also: series mostly up to about 57 µM; nearly all actives have a fitted effect of over 65% in size
Sfp PPTase inh: Sfp phosphopantetheinyl transferase inhibition | Potency, µM, most hits filed as inhibitors | Q9F4F7 | 310,000 tested, 3.5% active | Biochemical Sfp PPTase activity, qHTS;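 also: the enzyme is Sfp with the accession as filed and its product quenches rhodamine fluorescence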
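Fluorescence-quenching assay: 15 nM Sfp-PPTase preincubated 15 min at room temperature with compound, then 5 uM rhodamine-CoA and 12.5 uM BHQ-2-labelled YbbR peptide added. Fluorescence (ex 525/em 598 nm) read at start and after 30 min; difference gives rate.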
Hits are given with their value; n = inactive; u = inconclusive; x = not tested or not shown; [ ] = remark or other dose. A selection: hits, their analogues and other compounds. The true share with any hit is near 12%. Calls follow the shape of the dose curve; as a rule, active = well fitted curve in the direction sought with a large enough effect; inconclusive = small, poorly fitted or top-dose-only effect, or another doubt; inactive = no such curve, though single readings can be large; an effect the other way counts as inactive or inconclusive.

SMILES	BAZ2B block	JMJD2A Tudor inh	HP1b binding inh	G9a block	PLK1 PBD block	Sfp PPTase inh
CCN1C(=NCC2CC2)N[C@@H](c2ccccc2)C(C(=O)OC)=C1C	n	u	n	n[12.7 µM]	n	n
CCOc1ccc2oc(C(=O)Nc3ccc(N4CCOCC4)cc3)c(C)c2c1	n	n	n	13µM	n	n
CCn1ncc(C2=NOC(C(=O)NCc3ccccc3)C2)c1C (stereo not given)	n	n	n	45µM	u	79µM
Cc1cc(C)cc(NC(=O)c2ccc(S(=O)(=O)C(F)F)cc2)c1	n	n	n	50µM	n	n
Cc1cc(C)nc(Sc2ccc(/C=C(\C#N)C(N)=O)o2)n1	n	n	n	n	n	n
CC1(C)CCC(=NNC(N)=S)CC1	x	0.71µM	u	x	n	x
CS(=O)(=O)NCCCCCCNS(C)(=O)=O	n	n[11.4 µM]	n	50µM	n	n
C/C(=N\NC(=O)c1ccoc1C)c1ccc(Cl)s1	n	n	n	n	n	n
O=[N+]([O-])c1cccc(-c2ccc3nnc(SCc4ccccn4)n3n2)c1	n	n[11.4 µM]	n	n	24µM	n
CC(C)(C)c1ccc(NC(=O)c2ccsc2)cc1	n	n	n	n	n	79.4µM
CCOC(=O)NC1C=CS(=O)(=O)C1 (stereo not given)	n	n	n	50µM	n	n
Cc1nnc(NC(=O)c2ccc3c(c2)OCO3)s1	n	n	n	n	n	n
CCOC(=O)C1(Cc2cccc(F)c2)CCN(Cc2nc(CC)[nH]c2C)CC1	u	50.1µM	n	39.8µM	n	n
Cc1cccc(-n2c(-c3ccc(Br)o3)n[nH]c2=S)c1	x	79.4µM	n	x	n	x
CC(C)(C)OC(=O)N1CCC(c2c(C(=O)NCC3CCN(C4CCCC4)C3)cnn2-c2ccccc2Cl)CC1 (stereo not given)	n	n	n	71µM	n	n
Cc1cc(C)n(-c2ncccc2[N+](=O)[O-])n1	n	n	n	x	n	n
CCOC(=O)c1cc(-c2ccccc2)sc1N	u	u	u	8.9µM	12µM	22µM
O=C1CCCCCN1CP(=O)(O)CN1CCCCCC1=O	n	n	n	50µM	n	n
C#CCN1C(=O)C(O)(CC(=O)/C=C/c2ccco2)c2ccccc21 (stereo not given)	u	n	n	50µM	n	35µM
CCn1cnc2c(Nc3ccc(CCC(=O)N=C(N)N)cc3)nc(C#N)nc21	x	n	x	x	x	x
CC(C)(C)n1cn[nH]c1=S	n	n	n	25.1µM	n	n
CN(C)c1ccc(-c2nn3c(-c4cc(-c5ccccc5)n[nH]4)nnc3s2)cc1	x	n	n	x	x	x
O=C(CSc1cc(Cl)ccc1Cl)NCCN1C(=O)CSC1=O	x	n	n	x	n	x
CCOC(=O)C1(C)CCN1C(=O)c1ccc(OC)c(F)c1 (stereo not given)	x	x	x	x	n	x
COc1cccc2c(=O)c3cccc(N)c3[nH]c12	u	n	n	25.1µM	n	22.4µM
SMILES	BAZ2B block	JMJD2A Tudor inh	HP1b binding inh	G9a block	PLK1 PBD block	Sfp PPTase inh
CCOc1ccc(NC(=O)c2cc(S(=O)(=O)N3CCC(C)CC3)cn2C)cc1	n	n	n	n	x	x
COc1ccc(C2CC(c3ccccc3)Oc3cc(OC)ccc32)cc1 (stereo not given)	x	40µM	u	x	x	u
CCCCNC(=O)c1nn(C)c2c1CSc1ccccc1-2	u	u	n	15.8µM	x	x
O=C(C1CCCCC1)N(Cc1cccnc1)c1nc2c(F)cc(F)cc2s1	u	n	n	n	x	x
CN1C(=O)/C(=C/c2cccc([N+](=O)[O-])c2)C(=O)N1c1ccccc1	n	u	n	14.1µM	2.38µM	50.1µM
CN(C)c1ccc(C=c2c3ccccc3n3c2cc(-c2ccccc2)[n+]3C)cc1	x	32µM	50µM	x	n	x
COc1ccc(CCN(C)CCC(=O)Nc2ccc(C)cc2)cc1OC	n	n	n	n	n	n
CC(NS(=O)(=O)c1ccc2[nH]c(=O)[nH]c2c1)c1ccc(F)cc1 (stereo not given)	x	x	x	x	n	x
